Reference: PubChem BioAssay (NCATS)
Results filed as inconclusive are left out. Calls of active or inactive are those of the source. The call rests on the fitted dose curve; in most records, active means well fitted curve in the direction sought with a large enough effect; inconclusive means small, poorly fitted or top-dose-only effect, or another doubt; inactive means no such curve, though single readings can be large; an effect the other way counts as inactive or inconclusive.

Assay: qHTS of pediatric cancer cell lines to identify multiple opportunities for drug repurposing: Primary screen for SK-N-MC cells (AID 1347093);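 on activity change, negative = cytotoxic: plate controls were DMSO neutral control for no effect and bortezomib for full effect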
Conditions: SK-N-MC viability, CellTiter-Glo luminescence, 48 h; series mostly up to 46 µM; activity change, negative = cytotoxic: at the top concentration
Summary of the method: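 Metabolically active cells were quantified by ATP-dependent luminescence (CellTiter-Glo, 15 min at room temperature) following 48 h treatment. Cells had been plated at 500-1,000 per well and settled for 5 h beforehand.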
Potency means the concentration at half of the fitted maximal effect.

SMILES | Potency | activity change, negative = cytotoxic
CCN1CCN(Cc2ccc(-c3cc4c(N[C@H](C)c5ccccc5)ncnc4[nH]3)cc2)CC1 | 0.001 µM (active) | –
CCc1c2c(nc3ccc(O)cc13)-c1cc3c(c(=O)n1C2)COC(=O)[C@]3(O)CC | 0.0021 µM (active) | –
CNC(=O)c1ccc(N2C(=S)N(c3cnc(C#N)c(C(F)(F)F)c3)C(=O)C23CCC3)cc1F | 1.05 µM (active) | –
Cc1ccc(C(=O)Nc2cccc(C(F)(F)F)c2)cc1-c1ccc2nc(NCCN3CCOCC3)ncc2c1 | 4.69 µM (active) | –
Nc1nc(NCCNc2ncc(-n3ccnc3)c(-c3ccc(Cl)cc3Cl)n2)ccc1[N+](=O)[O-] | 1.66 µM (active) | –
COc1ccc(CC2c3cc(OC)c(OC)cc3CC[N+]2(C)CCC(=O)OCCCCCOC(=O)CC[N+]2(C)CCc3cc(OC)c(OC)cc3C2Cc2ccc(OC)c(OC)c2)cc1OC (stereo not drawn) | – | -16.8% [at 9.22 µM] (inactive)
Cc1cn(-c2cc(NC(=O)c3ccc(C)c(Nc4nccc(-c5cccnc5)n4)c3)cc(C(F)(F)F)c2)cn1 | – | 27.7% (inactive)
C=C1C(=CC=C2CCCC3(C)[C@@H]([C@H](C)C=CC=CC(O)(CC)CC)CC[C@@H]23)C[C@@H](O)C[C@@H]1O (stereo partly drawn) | 6.62 µM (active) | –
CC(C)c1ccc(Cn2ccc3c4c(N)nc(NC5CC5)nc4ccc32)cc1 | 0.743 µM (active) | –
Cc1ccc(S(=O)(=O)Nc2cc(Cl)ccc2C(=O)Nc2nc(-c3ccccc3)cs2)cc1 | 7.43 µM (active) | –
CC[C@@]1(O)C(=O)OCc2c1cc1n(c2=O)Cc2cc3cc(O)ccc3nc2-1 | 0.0132 µM (active) | –

Assay: qHTS of pediatric cancer cell lines to identify multiple opportunities for drug repurposing: Primary screen for BT-37 cells (AID 1347094);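 on activity change, negative = cytotoxic: plate controls were DMSO for no effect and bortezomib for full effect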
Conditions: BT-37 viability, CellTiter-Glo luminescence, 48 h; series mostly up to 57.3 µM; activity change, negative = cytotoxic: at the top concentration
Summary of the method: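 CRCs from 8- or 11-point titrations (lowest final 0.59 nM NPC, 0.78 nM MIPE). Cell viability: CellTiter-Glo after 48 h incubation, 15 min room-temperature development, luminescence imaging.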

SMILES | Potency | activity change, negative = cytotoxic
CCN1CCN(Cc2ccc(-c3cc4c(N[C@H](C)c5ccccc5)ncnc4[nH]3)cc2)CC1 | 0.153 µM (active) | –
CCc1c2c(nc3ccc(O)cc13)-c1cc3c(c(=O)n1C2)COC(=O)[C@]3(O)CC | 0.0086 µM (active) | –
CNC(=O)c1ccc(N2C(=S)N(c3cnc(C#N)c(C(F)(F)F)c3)C(=O)C23CCC3)cc1F | 19.3 µM (active) | –
Cc1ccc(C(=O)Nc2cccc(C(F)(F)F)c2)cc1-c1ccc2nc(NCCN3CCOCC3)ncc2c1 | 6.11 µM (active) | –
CCc1cc2c(cc1N1CCC(N3CCOCC3)CC1)C(C)(C)c1[nH]c3cc(C#N)ccc3c1C2=O | – | -1.75% (inactive)
CN1CCN(c2ccc3nc(-c4c(N)c5c(F)cccc5[nH]c4=O)[nH]c3c2)CC1 | 15.3 µM (active) | –
Clc1cccc(-c2nnnn2Cc2cccnc2)c1Cl | – | 2.69% (inactive)
CN1CCN(Cc2ccc(NC(=O)Nc3ccc(Oc4cc(NC(=O)C5CC5)ncn4)cc3)cc2C(F)(F)F)CC1 | 0.544 µM (active) | –
CC(C)c1ccccc1Cc1cc(C(=O)Nc2ccc(S(=O)(=O)c3ccccc3C(C)(C)C)cc2)c(O)c(O)c1O | 24.3 µM (active) | –
O=C(c1cncc(Br)c1)N1CCC(N2CCCC2)CC1 | – | 10.7% (inactive)
CNC(=O)c1ccccc1Nc1nc(Nc2ccc(N3CCOCC3)cc2OC)ncc1Cl | 7.69 µM (active) | –
COc1ccc(CC2c3cc(OC)c(OC)cc3CC[N+]2(C)CCC(=O)OCCCCCOC(=O)CC[N+]2(C)CCc3cc(OC)c(OC)cc3C2Cc2ccc(OC)c(OC)c2)cc1OC (stereo not drawn) | – | 6.03% [at 11.5 µM] (inactive)
O=C(O)c1ccc2c(c1)nc(Nc1cccc(Cl)c1)c1ccncc12 | 7.69 µM (active) | –
CC(C)(O)CCc1ccc(OCc2cc(-c3cccc(OC(F)F)c3)c3ncccc3c2)cc1 | – | -0.284% (inactive)
Cc1cn(-c2cc(NC(=O)c3ccc(C)c(Nc4nccc(-c5cccnc5)n4)c3)cc(C(F)(F)F)c2)cn1 | – | 6.94% (inactive)
COC(=O)c1ccc2c(C(=Nc3ccc(N(C)C(=O)CN4CCN(C)CC4)cc3)c3ccccc3)c(O)[nH]c2c1 | 3.85 µM (active) | –
C1=CCOCc2cc(ccc2OCCN2CCCC2)Nc2nccc(n2)-c2cccc(c2)OCC1 | 12.2 µM (active) | –
CC(C)(C)c1cc(C(C)(C)C)c(NC(=O)c2c[nH]c3ccccc3c2=O)cc1O | – | 7.37% (inactive)
CCS(=O)(=O)c1cccc(-c2cc(C(=O)NC3CCN(C)CC3)c(C)c3[nH]c4ncc(C)cc4c23)c1 | 3.06 µM (active) | –
C#Cc1cccc(Nc2ncnc3cc(OC)c(OCCCCCCC(=O)NO)cc23)c1 | 0.611 µM (active) | –
CC(C)c1ccc(Cn2ccc3c4c(N)nc(NC5CC5)nc4ccc32)cc1 | 12.2 µM (active) | –
Cc1ccc(S(=O)(=O)Nc2cc(Cl)ccc2C(=O)Nc2nc(-c3ccccc3)cs2)cc1 | 17.2 µM (active) | –
